Holding throughout (assay): DAPPL (digital affinity profiling via proximity ligation, sequencing); 10 mM Tris-HCl pH 7.5, 50 mM NaCl, 1 mM DTT, 4% glycerol, room temperature, 30 min; GST-TFs on glutathione beads, 16-mer random dsDNA library, 0.1% formaldehyde crosslink after washing; high values mean tight binding
Common to all, as to conditions: protein: recombinant; tags: N-terminal GST; dsDNA, one strand shown

The target in one assay is T1, ERF (Homo sapiens, UniProt P50548 1-548).
T1 sequence: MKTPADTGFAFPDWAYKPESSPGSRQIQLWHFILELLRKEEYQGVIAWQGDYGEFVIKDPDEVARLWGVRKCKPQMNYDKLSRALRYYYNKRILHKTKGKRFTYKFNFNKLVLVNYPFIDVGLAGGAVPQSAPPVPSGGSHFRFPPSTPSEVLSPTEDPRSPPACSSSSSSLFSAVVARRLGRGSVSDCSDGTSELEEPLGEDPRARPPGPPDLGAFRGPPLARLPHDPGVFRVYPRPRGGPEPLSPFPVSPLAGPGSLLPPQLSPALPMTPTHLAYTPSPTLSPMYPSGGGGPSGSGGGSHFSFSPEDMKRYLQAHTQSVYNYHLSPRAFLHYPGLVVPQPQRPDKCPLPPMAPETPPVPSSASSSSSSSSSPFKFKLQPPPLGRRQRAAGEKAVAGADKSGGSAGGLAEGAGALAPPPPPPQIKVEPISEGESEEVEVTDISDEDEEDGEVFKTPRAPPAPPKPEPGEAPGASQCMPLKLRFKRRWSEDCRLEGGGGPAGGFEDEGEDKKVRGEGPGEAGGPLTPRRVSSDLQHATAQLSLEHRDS
The method in brief: (§1)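 Human transcription factors carrying a GST fusion were produced in yeast, bound to glutathione beads, tagged with DNA barcodes and pooled together with a tag-only sample. Each pool was held with 200 nmole of a random double-stranded 16-mer DNA library in Tris/NaCl/DTT/glycerol buffer for 30 min at room temperature, then washed, crosslinked in 0.1% formaldehyde, proximity-ligated with BsaI/T4 ligase (1 h, 37 °C), PCR-amplified and sequenced on an Illumina NextSeq500. Binding signal is the read frequency of each hexamer for a given factor divided by its frequency in the tag-only sample.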

Another assay has as its target T2, ETV3L (Homo sapiens, UniProt Q6ZN32 1-361).
T2 sequence: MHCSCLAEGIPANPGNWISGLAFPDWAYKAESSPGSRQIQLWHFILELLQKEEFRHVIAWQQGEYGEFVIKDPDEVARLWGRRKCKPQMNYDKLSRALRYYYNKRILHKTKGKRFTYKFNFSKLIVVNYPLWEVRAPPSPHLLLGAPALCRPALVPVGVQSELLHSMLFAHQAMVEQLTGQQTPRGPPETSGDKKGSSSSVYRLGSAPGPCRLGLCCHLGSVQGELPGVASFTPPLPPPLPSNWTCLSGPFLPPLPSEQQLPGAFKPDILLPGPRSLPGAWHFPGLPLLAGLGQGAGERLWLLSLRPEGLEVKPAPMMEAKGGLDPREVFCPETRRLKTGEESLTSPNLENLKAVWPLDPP
The method in brief:
as §1

Another assay has as its target T3, ETS2 (Homo sapiens, UniProt P15036 1-469).
T3 sequence: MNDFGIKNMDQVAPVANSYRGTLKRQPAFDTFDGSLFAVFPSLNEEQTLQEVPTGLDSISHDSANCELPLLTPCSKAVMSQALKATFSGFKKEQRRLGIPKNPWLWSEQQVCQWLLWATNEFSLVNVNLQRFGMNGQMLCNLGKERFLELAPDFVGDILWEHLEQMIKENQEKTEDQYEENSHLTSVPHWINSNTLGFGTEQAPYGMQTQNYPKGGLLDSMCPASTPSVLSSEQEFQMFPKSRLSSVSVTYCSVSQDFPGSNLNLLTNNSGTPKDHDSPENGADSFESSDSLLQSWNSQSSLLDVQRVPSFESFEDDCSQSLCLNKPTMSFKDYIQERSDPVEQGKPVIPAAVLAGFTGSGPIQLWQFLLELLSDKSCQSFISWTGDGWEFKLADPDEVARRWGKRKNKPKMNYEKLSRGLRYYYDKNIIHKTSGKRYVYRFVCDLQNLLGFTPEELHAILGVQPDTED
In a few lines:
as §1

In the next assay the target is T4, SPDEF (Homo sapiens, UniProt O95238 1-335).
T4 sequence: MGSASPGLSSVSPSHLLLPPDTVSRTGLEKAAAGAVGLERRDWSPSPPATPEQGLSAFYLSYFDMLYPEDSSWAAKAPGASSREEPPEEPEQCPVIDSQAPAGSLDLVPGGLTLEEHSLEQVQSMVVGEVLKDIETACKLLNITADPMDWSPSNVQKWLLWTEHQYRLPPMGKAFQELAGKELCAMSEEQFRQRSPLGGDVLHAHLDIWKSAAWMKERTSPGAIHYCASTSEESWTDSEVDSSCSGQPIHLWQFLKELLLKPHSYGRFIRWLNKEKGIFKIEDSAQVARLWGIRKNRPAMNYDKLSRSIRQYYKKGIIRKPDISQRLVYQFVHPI
The method in brief: as §1

The target in the next assay is T5, ETV7 (Homo sapiens, UniProt Q9Y603 1-341).
T5 sequence: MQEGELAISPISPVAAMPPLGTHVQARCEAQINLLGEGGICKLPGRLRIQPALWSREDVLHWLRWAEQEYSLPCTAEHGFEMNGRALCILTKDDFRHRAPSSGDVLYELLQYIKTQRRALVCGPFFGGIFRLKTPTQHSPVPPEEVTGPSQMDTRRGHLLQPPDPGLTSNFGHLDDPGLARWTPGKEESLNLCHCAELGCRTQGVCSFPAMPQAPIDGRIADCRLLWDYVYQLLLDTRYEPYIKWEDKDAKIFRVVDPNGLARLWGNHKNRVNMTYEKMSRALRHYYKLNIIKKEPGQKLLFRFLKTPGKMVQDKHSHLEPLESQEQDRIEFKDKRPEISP
In a few lines:
as §1

The target of another assay is T6, ELF5 (Homo sapiens, UniProt Q9UKW6-2 1-255).
T6 sequence: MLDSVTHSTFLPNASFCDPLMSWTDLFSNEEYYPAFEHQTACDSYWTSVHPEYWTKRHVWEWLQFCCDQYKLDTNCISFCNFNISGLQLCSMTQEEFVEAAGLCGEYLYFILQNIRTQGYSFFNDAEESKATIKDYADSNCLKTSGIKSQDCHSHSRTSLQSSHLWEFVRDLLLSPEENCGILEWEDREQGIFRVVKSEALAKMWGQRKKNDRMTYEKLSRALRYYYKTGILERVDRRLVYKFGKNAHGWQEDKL
In a few lines:
as §1

For the next assay, the target named is T7, ETV3 (Homo sapiens, UniProt P41162-2 1-143).
T7 sequence: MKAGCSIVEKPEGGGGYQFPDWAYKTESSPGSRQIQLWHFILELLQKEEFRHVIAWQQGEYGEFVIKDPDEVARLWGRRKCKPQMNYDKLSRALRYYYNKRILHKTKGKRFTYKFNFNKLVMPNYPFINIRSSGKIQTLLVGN
The method in brief:
as §1

A further assay concerns the target ETV6 (Homo sapiens, UniProt P41212 1-452). In a few lines:
as §1

Sequence of ETV6 (P41212 whole entry): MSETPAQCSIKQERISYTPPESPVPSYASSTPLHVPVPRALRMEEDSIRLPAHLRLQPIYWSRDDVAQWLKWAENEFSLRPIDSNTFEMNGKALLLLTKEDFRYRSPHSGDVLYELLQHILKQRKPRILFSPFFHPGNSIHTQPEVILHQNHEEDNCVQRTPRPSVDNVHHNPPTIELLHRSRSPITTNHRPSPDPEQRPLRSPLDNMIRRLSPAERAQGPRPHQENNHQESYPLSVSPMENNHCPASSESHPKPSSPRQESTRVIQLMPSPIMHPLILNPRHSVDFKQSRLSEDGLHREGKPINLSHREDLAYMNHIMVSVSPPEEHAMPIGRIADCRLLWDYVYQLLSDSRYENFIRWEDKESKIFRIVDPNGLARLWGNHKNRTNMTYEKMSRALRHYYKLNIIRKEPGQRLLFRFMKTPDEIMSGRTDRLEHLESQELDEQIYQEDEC

With AAATAG, the binding signal with ERF is 1.11 fold enrichment (6-mer frequency, TF over GST control); with ETV3L, 1.15 fold enrichment (6-mer frequency, TF over GST control); with ETS2 it was 1.12 fold enrichment (6-mer frequency, TF over GST control); with SPDEF, 1 fold enrichment (6-mer frequency, TF over GST control); with ETV7, 1.23 fold enrichment (6-mer frequency, TF over GST control); in the assay with ELF5 it was 1.14 fold enrichment (6-mer frequency, TF over GST control). The binding signal is 1.21 fold enrichment (6-mer frequency, TF over GST control) with ETV3 and 1.18 fold enrichment (6-mer frequency, TF over GST control) in the assay with ETV6.
For ACGACA, the binding signal with ERF was 1.11 fold enrichment (6-mer frequency, TF over GST control); in the assay with ETV3L it was 1.12 fold enrichment (6-mer frequency, TF over GST control); with ETS2 it was 1.12 fold enrichment (6-mer frequency, TF over GST control); in the assay with SPDEF, 1.26 fold enrichment (6-mer frequency, TF over GST control); with ETV7 it was 1.05 fold enrichment (6-mer frequency, TF over GST control); with ELF5, 1.18 fold enrichment (6-mer frequency, TF over GST control). Also, the binding signal in the assay with ETV3 was 1.08 fold enrichment (6-mer frequency, TF over GST control); in the assay with ETV6 it was 1.22 fold enrichment (6-mer frequency, TF over GST control).
As for GTCCCG, the binding signal in the assay with ERF is 1.22 fold enrichment (6-mer frequency, TF over GST control); in the assay with ETV3L, 1.3 fold enrichment (6-mer frequency, TF over GST control); with ETS2, 1.22 fold enrichment (6-mer frequency, TF over GST control); in the assay with SPDEF it was 1.34 fold enrichment (6-mer frequency, TF over GST control); in the assay with ETV7, 1.19 fold enrichment (6-mer frequency, TF over GST control); with ELF5 it was 1.23 fold enrichment (6-mer frequency, TF over GST control). Also, the binding signal is 1.32 fold enrichment (6-mer frequency, TF over GST control) in the assay with ETV3 and 1.13 fold enrichment (6-mer frequency, TF over GST control) with ETV6.
In the case of GACCTC, the binding signal was 1.52 fold enrichment (6-mer frequency, TF over GST control) with ERF; 1.51 fold enrichment (6-mer frequency, TF over GST control) with ETV3L; 1.38 fold enrichment (6-mer frequency, TF over GST control) in the assay with ETS2; 1.29 fold enrichment (6-mer frequency, TF over GST control) in the assay with SPDEF; 1.33 fold enrichment (6-mer frequency, TF over GST control) in the assay with ETV7; 1.32 fold enrichment (6-mer frequency, TF over GST control) with ELF5. The binding signal with ETV3 is 1.28 fold enrichment (6-mer frequency, TF over GST control); with ETV6 it was 1.42 fold enrichment (6-mer frequency, TF over GST control).
Consider GGTAAT, for which the binding signal with ERF is 1.13 fold enrichment (6-mer frequency, TF over GST control); with ETV3L, 1.06 fold enrichment (6-mer frequency, TF over GST control); with ETS2, 1.08 fold enrichment (6-mer frequency, TF over GST control); with SPDEF it was 1.11 fold enrichment (6-mer frequency, TF over GST control); in the assay with ETV7, 1.14 fold enrichment (6-mer frequency, TF over GST control); with ELF5, 1.16 fold enrichment (6-mer frequency, TF over GST control). Moreover, the binding signal in the assay with ETV3 is 1.06 fold enrichment (6-mer frequency, TF over GST control); in the assay with ETV6 it was 1.16 fold enrichment (6-mer frequency, TF over GST control).
In the case of CGTCTA, the binding signal in the assay with ERF is 1.29 fold enrichment (6-mer frequency, TF over GST control); with ETV3L, 1.4 fold enrichment (6-mer frequency, TF over GST control); with ETS2, 1.29 fold enrichment (6-mer frequency, TF over GST control); in the assay with SPDEF, 1.26 fold enrichment (6-mer frequency, TF over GST control); with ETV7, 1.28 fold enrichment (6-mer frequency, TF over GST control); with ELF5, 1.17 fold enrichment (6-mer frequency, TF over GST control). The binding signal in the assay with ETV3 was 1.26 fold enrichment (6-mer frequency, TF over GST control); in the assay with ETV6, 1.26 fold enrichment (6-mer frequency, TF over GST control).
Regarding AATCAT, the binding signal with ERF was 1.18 fold enrichment (6-mer frequency, TF over GST control); with ETV3L it was 1.18 fold enrichment (6-mer frequency, TF over GST control); with ETS2, 1.11 fold enrichment (6-mer frequency, TF over GST control); with SPDEF, 1.07 fold enrichment (6-mer frequency, TF over GST control); with ETV7 it was 1.04 fold enrichment (6-mer frequency, TF over GST control); with ELF5, 1.18 fold enrichment (6-mer frequency, TF over GST control). The binding signal is 1.12 fold enrichment (6-mer frequency, TF over GST control) with ETV3 and 1.16 fold enrichment (6-mer frequency, TF over GST control) with ETV6.
